The values that follow come from PubChem BioAssay (NCI).

About 83,000 compounds went through this panel and 20% of them were active in at least one assay; those are over-represented in the sample as a whole.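 Values shown are percent growth following 48 h exposure of cells in 96-well plates to a single concentration of compound; below 10 was considered active.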 A number with no mark means an inactive call. Activity calls are given as the source filed them.

Some test systems named below: T-47D breast; BT-549 breast; MDA-MB-435 melanoma; SW-620 colon; MCF7 breast; HCT-116 colon; HCC-2998 colon; KM12 colon.
Common to all, as to assay: NCI-60 one-dose screen, 48 h (100 = growth as untreated, 0 = no growth, -100 = all killed)
What all share (settings): 10 µM unless noted

Consider `CCn1cc(-c2cc(-c3ccc(Cl)cc3)nc(N)n2)c(-c2ccc(Br)cc2)n1`, for which the growth is 48.1% with T-47D breast; 91.3% in the assay with BT-549 breast; 92.8% in the assay on MDA-MB-435 melanoma; 99.7% with SW-620 colon; 72.2% in the assay with MCF7 breast; 66.3% in the assay with HCT-116 colon. For the same compound, the growth in the assay with HCC-2998 colon was 92.9%; with KM12 colon it was 77.7%.
Regarding `CCCCCCSc1ncnc2nc[nH]c12`, the growth with T-47D breast was 73.1%; in the assay with BT-549 breast it was 82.6%; in the assay on MDA-MB-435 melanoma, 84.9%; in the assay on SW-620 colon, 101%; in the assay on MCF7 breast, 94.6%; in the assay with HCT-116 colon it was 85.1%. For the same compound, the results for the growth with HCC-2998 colon and in the assay on KM12 colon were 93.5% and 86%, respectively.
As to `Cc1ccccc1-n1nnc(C(=O)Nc2nc3ccc(F)cc3s2)c1C`, the growth in the assay on T-47D breast is 18.1%; in the assay on BT-549 breast, 36.8%; in the assay with MDA-MB-435 melanoma, 59.2%; in the assay on SW-620 colon it was 85.5%; in the assay on MCF7 breast, 65.3%; in the assay on HCT-116 colon it was 46.5%. Further, the growth was 78.6% with HCC-2998 colon and 72.4% in the assay with KM12 colon.
As to `Cc1cccc(C[C@H](NC(=O)Nc2ccc(Cl)cc2F)C(=O)N[C@@H]2C(=O)N3C[C@H](O)C[C@H]3C(=O)N3CCN(C)C[C@H]3C(=O)N[C@@H](C)C(=O)N3C[C@H](C)C[C@H]3C(=O)O[C@H]2C)c1`, the growth in the assay with T-47D breast is 21.5%; in the assay on BT-549 breast it was 17.2%; in the assay on MDA-MB-435 melanoma it was 22.1%; in the assay with SW-620 colon, 42.4%; in the assay on MCF7 breast, 23%; in the assay with HCT-116 colon, 9.83% (active). Besides, the figures for the growth in the assay with HCC-2998 colon and in the assay on KM12 colon were 34.5% and 40.5%, respectively.
`N#C/C(C(=O)c1ccccc1)=C1/C(=O)Nc2ccc(Br)cc21`: the growth with T-47D breast is 90.5%; in the assay with BT-549 breast, 99.2%; in the assay on MDA-MB-435 melanoma, 102%; with SW-620 colon it was 97%; in the assay with MCF7 breast it was 95.9%; with HCT-116 colon, 99.8%. The growth was 99.7% in the assay on HCC-2998 colon and 105% in the assay on KM12 colon.
As for `O=S(=O)(/N=c1/n(-c2ccccc2)nc2n1CCN2C1=NCCN1)c1ccc(-c2ccccc2)cc1`, the growth in the assay with T-47D breast is 94%; in the assay with BT-549 breast, 97.9%; in the assay on MDA-MB-435 melanoma it was 94.4%; in the assay with SW-620 colon it was 98.3%; with MCF7 breast, 97.8%; with HCT-116 colon it was 95.6%. Besides, the growth with HCC-2998 colon was 101%; with KM12 colon it was 103%.
In the case of `CCOC(=O)c1nn(C2CCCCO2)c2ccc(NC(=O)Cn3nnc4ccccc43)cc12` (centres undefined), the growth in the assay with T-47D breast was 85.5%; in the assay on BT-549 breast, 96%; in the assay with MDA-MB-435 melanoma, 110%; in the assay on SW-620 colon, 105%; with MCF7 breast, 99.5%; in the assay on HCT-116 colon, 88.6%. For the same compound, the growth was 111% with HCC-2998 colon and 104% with KM12 colon.
Turning to `Nc1cccc2c1C(=O)c1cccc(NC(=O)c3ccccc3)c1C2=O`, the growth was 45.6% in the assay with T-47D breast; 24.9% with BT-549 breast; -56.4% (active) with MDA-MB-435 melanoma; 7.88% (active) in the assay on SW-620 colon; 13.7% with MCF7 breast; 19.9% with HCT-116 colon. In addition, the growth in the assay with HCC-2998 colon was -10.5% (active); with KM12 colon, 32.5%.
As to `Cc1cnc([C@]23CC[C@@H](C)[C@H](C)[C@H]2C2=CC[C@@H]4[C@@]5(C)Cc6c([nH]c7ccccc67)C(C)(C)[C@@H]5CC[C@@]4(C)[C@]2(C)CC3)o1`, the growth with T-47D breast is 58% [100 µM]; in the assay on BT-549 breast, 46.5% [100 µM]; in the assay on MDA-MB-435 melanoma it was -16.7% [100 µM] (active); with SW-620 colon, 20.6% [100 µM]; with MCF7 breast it was 46.8% [100 µM]; in the assay with HCT-116 colon, 17.3% [100 µM]. Also, the growth was 50% [100 µM] in the assay with HCC-2998 colon and 24.7% [100 µM] in the assay with KM12 colon.
On to `CC1(C)CC[C@]2(C(N)=O)CC[C@]3(C)C(=CC[C@@H]4[C@@]5(C)C/C(=C/c6ccncc6)C(=O)C(C)(C)[C@@H]5CC[C@]43C)[C@@H]2C1`, for which the growth in the assay on T-47D breast is -24.8% [100 µM] (active); in the assay with BT-549 breast it was -24.9% [100 µM] (active); in the assay on MDA-MB-435 melanoma, -56.3% [100 µM] (active); in the assay with SW-620 colon it was -32.1% [100 µM] (active); with MCF7 breast it was -36.6% [100 µM] (active); with HCT-116 colon it was -22.7% [100 µM] (active). Further, the growth in the assay on HCC-2998 colon is -50.4% [100 µM] (active); with KM12 colon it was -52.3% [100 µM] (active).
Take `CC1=CC[C@@H]2C(C)(C)C(=O)CC[C@@]2(C)[C@@H]1COc1ccc2ccc(=O)oc2c1`: the growth in the assay with T-47D breast was 6.17% (active); in the assay with BT-549 breast, 55.9%; in the assay on MDA-MB-435 melanoma, 80.5%; with SW-620 colon, 101%; in the assay on MCF7 breast, 87.8%; with HCT-116 colon it was 79.5%. Also, the growth was 83.6% with HCC-2998 colon and 63% in the assay with KM12 colon.
For `Cc1c(Cn2cc(COc3ccc(Br)cc3)nn2)c(C)c(Cn2cc(COc3ccc(Br)cc3)nn2)c(C)c1Cn1cc(COc2ccc(Br)cc2)nn1`, the growth in the assay with T-47D breast was 70.2%; in the assay with BT-549 breast, 97.1%; in the assay on MDA-MB-435 melanoma, 98.7%; in the assay on SW-620 colon it was 85%; in the assay on MCF7 breast, 90%; in the assay with HCT-116 colon, 92.3%. For the same compound, the growth in the assay with HCC-2998 colon is 114%; in the assay on KM12 colon, 99.8%.
`Fc1cc2[nH]ncc2c2c3c(c(-c4cn[nH]c4)nc12)CCCC3`: the growth with T-47D breast was -19.3% (active); in the assay with BT-549 breast it was -17.3% (active); in the assay on MDA-MB-435 melanoma, 5.22% (active); in the assay with SW-620 colon, 5.91% (active); in the assay with MCF7 breast, 3.02% (active); in the assay on HCT-116 colon, 5.6% (active). Besides, the growth in the assay with HCC-2998 colon is 16.5%; with KM12 colon, 5.18% (active).
